In PubChem BioAssay (NCI):
Compounds without any hit were thinned out: in the full panel of roughly 83,000, 20% have a hit.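 Cell lines were cultured in 96-well plates, exposed to a single compound concentration, and assessed for percent growth 48 hours later.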 Unmarked numbers belong to inactive results. The source made the active and inactive calls. The calls were made as follows: active = growth percent below 10; inactive = the rest.

These molecules were tested on HL-60(TB) leukemia (assay: NCI-60 one-dose screen, 48 h (100 = growth as untreated, 0 = no growth, -100 = all killed)). Conditions: 10 µM unless noted.
`CC(=O)Cc1cc(-c2cc(CC(C)=O)[nH]n2)n[nH]1` was tested, and the growth was 88.1%.
`O=C(CCCCCCCn1cc(-c2cccnc2)nn1)Nc1ccccc1-c1ccccc1` was tested, and the growth was 45.7%.
In the case of `C#CCO[C@H]1CC[C@H](OCC#C)[C@@H]2[C@H]1[C@H]1C[C@@H]3[C@@]4(C)CCC[C@@](C)(C(=O)OC)[C@@H]4CC[C@@]23C=C1C(C)C`, the growth is reported as 78.1%.
In the case of `COc1cc2c(cc1OC)C(=O)/C(=C/c1cc(-c3ccc4c(c3)OCO4)n[nH]1)C2`, the growth is reported as -43.8% (active).
